# Assay results: publication PMC7862700, “An all-to-all approach to the identification of sequence-specific readers for epigenetic DNA modifications on cytosine”
# Columns and labels:
# Experiment in all cases: DAPPL (digital affinity profiling via proximity ligation, sequencing); 10 mM Tris-HCl pH 7.5, 50 mM NaCl, 1 mM DTT, 4% glycerol, room temperature, 30 min; GST-TFs on glutathione beads, 16-mer random dsDNA library, 0.1% formaldehyde crosslink after washing; high values mean tight binding
# Conditions in all cases: protein: recombinant; tags: N-terminal GST; dsDNA, one strand shown
# ELF4 = ELF4 (Homo sapiens, UniProt Q99607 1-663)
# Method in brief: (§1)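 Pools were built from human transcription factors expressed in yeast as GST fusions, captured on glutathione beads and DNA-barcoded, along with a tag-only sample. Incubation with 200 nmole of a 16-mer random double-stranded DNA library lasted 30 min at room temperature in Tris/NaCl/DTT/glycerol buffer, and was followed by washing, 0.1% formaldehyde crosslinking, proximity ligation, PCR amplification and Illumina NextSeq500 sequencing. Binding signal is the quotient of each hexamer's read frequency for a factor and its frequency for the tag-only sample.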
# ETV2 = molecular target: T1, ETV2 (Homo sapiens, UniProt O00321 1-342)
# T1 sequence: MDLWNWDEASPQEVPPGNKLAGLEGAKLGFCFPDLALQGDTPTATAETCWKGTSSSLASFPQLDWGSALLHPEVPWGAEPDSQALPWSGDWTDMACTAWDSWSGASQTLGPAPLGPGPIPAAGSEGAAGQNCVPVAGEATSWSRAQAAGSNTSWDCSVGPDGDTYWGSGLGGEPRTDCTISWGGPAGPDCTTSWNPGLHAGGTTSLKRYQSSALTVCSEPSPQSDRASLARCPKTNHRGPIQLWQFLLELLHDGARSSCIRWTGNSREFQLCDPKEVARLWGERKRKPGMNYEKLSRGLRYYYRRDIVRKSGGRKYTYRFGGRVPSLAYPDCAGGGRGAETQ
# Method in brief: as §1
# ELF3 = molecular target: T2, ELF3 (Homo sapiens, UniProt P78545 1-371)
# T2 sequence: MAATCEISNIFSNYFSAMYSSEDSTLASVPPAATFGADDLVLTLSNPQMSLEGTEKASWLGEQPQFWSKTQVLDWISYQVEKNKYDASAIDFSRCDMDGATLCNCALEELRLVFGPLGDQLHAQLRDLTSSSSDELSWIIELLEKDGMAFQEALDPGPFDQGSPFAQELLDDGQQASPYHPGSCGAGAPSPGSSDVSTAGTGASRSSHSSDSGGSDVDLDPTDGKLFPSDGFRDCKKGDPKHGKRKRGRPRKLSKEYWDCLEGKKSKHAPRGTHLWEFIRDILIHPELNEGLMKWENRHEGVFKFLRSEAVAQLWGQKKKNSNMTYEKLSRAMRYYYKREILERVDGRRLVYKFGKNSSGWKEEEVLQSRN
# Method in brief: as §1
# ETV1 = ETV1 (Homo sapiens, UniProt P50549 1-477)
# Method in brief: as §1
# ERF = molecular target: T3, ERF (Homo sapiens, UniProt P50548 1-548)
# T3 sequence: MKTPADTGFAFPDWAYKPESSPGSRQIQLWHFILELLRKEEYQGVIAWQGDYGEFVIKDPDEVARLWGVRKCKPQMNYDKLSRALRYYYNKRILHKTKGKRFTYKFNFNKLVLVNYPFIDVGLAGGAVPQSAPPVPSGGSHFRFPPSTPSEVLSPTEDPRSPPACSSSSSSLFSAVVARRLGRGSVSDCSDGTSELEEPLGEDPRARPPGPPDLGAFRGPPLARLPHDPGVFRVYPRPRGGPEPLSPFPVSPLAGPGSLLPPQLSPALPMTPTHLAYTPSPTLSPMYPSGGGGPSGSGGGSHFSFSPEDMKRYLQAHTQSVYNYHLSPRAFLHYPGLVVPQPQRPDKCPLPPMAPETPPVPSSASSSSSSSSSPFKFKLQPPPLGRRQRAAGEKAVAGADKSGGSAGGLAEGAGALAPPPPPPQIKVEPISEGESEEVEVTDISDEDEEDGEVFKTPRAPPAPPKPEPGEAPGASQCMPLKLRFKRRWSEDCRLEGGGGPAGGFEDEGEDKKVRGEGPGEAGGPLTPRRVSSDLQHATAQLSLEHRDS
# Method in brief: as §1
# ETV3L = molecular target: T4, ETV3L (Homo sapiens, UniProt Q6ZN32 1-361)
# T4 sequence: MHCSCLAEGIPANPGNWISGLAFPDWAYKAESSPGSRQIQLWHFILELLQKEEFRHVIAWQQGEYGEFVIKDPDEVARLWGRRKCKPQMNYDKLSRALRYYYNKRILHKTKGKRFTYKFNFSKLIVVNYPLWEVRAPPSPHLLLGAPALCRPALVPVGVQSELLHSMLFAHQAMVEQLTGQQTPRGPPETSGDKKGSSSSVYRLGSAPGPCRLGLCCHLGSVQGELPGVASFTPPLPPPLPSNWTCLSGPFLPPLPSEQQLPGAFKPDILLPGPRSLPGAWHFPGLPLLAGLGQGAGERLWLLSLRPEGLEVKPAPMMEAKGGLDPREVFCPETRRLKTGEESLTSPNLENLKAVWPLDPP
# Method in brief: as §1
# ETS2 = molecular target: T5, ETS2 (Homo sapiens, UniProt P15036 1-469)
# T5 sequence: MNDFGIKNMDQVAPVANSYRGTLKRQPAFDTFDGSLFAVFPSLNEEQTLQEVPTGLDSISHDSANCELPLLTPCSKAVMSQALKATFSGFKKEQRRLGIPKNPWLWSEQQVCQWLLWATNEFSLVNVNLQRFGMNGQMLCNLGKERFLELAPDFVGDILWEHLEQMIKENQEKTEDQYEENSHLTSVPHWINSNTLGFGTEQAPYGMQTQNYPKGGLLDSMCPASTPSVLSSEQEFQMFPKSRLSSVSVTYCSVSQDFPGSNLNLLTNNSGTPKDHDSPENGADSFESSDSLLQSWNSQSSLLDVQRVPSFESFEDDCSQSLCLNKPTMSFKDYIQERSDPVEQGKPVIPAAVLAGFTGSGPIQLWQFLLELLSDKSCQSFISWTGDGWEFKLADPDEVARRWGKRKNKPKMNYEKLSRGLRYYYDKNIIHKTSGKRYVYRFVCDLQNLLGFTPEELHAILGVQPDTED
# Method in brief: as §1
# ETV7 = molecular target: T6, ETV7 (Homo sapiens, UniProt Q9Y603 1-341)
# T6 sequence: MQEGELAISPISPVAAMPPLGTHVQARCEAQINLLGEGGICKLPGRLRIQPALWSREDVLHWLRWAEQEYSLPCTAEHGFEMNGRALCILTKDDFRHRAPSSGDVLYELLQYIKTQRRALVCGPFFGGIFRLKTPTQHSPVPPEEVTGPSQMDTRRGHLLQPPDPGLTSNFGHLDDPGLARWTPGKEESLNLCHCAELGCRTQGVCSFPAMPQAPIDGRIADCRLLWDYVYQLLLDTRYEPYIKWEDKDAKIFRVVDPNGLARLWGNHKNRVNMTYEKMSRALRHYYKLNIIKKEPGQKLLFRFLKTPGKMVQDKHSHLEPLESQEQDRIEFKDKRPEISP
# Method in brief: as §1
# ETV3 = molecular target: T7, ETV3 (Homo sapiens, UniProt P41162-2 1-143)
# T7 sequence: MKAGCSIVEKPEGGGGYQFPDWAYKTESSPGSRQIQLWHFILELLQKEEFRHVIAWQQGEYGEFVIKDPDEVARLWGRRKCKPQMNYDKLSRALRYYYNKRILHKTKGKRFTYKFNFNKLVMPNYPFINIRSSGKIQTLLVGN
# Method in brief: as §1
# ETV6 = ETV6 (Homo sapiens, UniProt P41212 1-452)
# Method in brief: as §1
# Chain of ELF4 (Q99607 whole entry, the tested form may be a part): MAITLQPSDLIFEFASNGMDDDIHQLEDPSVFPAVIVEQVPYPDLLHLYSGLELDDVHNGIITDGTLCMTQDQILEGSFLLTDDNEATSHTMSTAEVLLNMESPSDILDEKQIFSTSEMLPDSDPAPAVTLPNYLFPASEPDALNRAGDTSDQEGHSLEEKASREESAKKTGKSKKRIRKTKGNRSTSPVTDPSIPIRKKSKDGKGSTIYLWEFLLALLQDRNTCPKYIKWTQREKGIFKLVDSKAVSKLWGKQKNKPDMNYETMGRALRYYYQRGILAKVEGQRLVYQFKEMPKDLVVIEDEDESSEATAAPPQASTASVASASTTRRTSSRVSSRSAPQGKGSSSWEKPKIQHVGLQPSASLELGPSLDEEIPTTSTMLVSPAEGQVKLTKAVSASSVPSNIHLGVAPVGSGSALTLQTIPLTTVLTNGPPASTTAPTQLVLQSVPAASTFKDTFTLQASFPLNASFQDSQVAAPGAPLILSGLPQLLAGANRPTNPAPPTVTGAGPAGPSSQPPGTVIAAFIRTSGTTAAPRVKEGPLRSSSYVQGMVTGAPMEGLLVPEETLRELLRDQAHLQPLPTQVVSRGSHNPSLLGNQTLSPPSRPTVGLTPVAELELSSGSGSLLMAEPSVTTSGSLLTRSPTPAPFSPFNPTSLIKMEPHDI
# Chain of ETV1 (P50549 whole entry): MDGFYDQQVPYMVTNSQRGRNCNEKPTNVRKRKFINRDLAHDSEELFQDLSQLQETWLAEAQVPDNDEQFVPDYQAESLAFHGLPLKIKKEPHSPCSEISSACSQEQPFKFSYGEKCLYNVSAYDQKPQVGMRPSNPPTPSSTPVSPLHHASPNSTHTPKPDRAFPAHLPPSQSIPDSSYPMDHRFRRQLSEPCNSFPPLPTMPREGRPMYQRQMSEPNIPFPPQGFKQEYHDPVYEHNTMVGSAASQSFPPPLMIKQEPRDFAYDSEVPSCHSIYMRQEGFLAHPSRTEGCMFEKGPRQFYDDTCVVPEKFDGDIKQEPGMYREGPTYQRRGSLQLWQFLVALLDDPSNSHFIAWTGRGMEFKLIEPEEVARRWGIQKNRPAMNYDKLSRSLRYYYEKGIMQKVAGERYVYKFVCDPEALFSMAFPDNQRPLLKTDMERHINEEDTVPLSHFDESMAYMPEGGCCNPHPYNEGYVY
# Chain of ETV6 (P41212 whole entry): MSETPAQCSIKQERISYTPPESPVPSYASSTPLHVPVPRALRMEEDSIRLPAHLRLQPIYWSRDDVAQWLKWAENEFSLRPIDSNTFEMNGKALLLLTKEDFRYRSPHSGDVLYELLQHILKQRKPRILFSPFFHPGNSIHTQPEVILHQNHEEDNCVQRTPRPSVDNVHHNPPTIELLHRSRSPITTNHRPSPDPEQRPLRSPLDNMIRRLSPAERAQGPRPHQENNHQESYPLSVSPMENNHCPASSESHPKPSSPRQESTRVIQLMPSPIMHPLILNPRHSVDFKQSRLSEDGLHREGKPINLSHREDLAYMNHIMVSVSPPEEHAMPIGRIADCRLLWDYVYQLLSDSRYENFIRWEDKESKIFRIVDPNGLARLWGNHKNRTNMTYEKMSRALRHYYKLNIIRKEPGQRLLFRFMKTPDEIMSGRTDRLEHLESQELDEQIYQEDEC
sequence,measurement,setting,value
AACTGA,binding signal,ELF4,"1.05 fold enrichment (6-mer frequency, TF over GST control)"
same,binding signal,ETV2,"1.07 fold enrichment (6-mer frequency, TF over GST control)"
same,binding signal,ELF3,"1.12 fold enrichment (6-mer frequency, TF over GST control)"
same,binding signal,ETV1,"1.16 fold enrichment (6-mer frequency, TF over GST control)"
same,binding signal,ERF,"1.08 fold enrichment (6-mer frequency, TF over GST control)"
same,binding signal,ETV3L,"1.09 fold enrichment (6-mer frequency, TF over GST control)"
same,binding signal,ETS2,"1.16 fold enrichment (6-mer frequency, TF over GST control)"
same,binding signal,ETV7,"1.05 fold enrichment (6-mer frequency, TF over GST control)"
same,binding signal,ETV3,"1.06 fold enrichment (6-mer frequency, TF over GST control)"
same,binding signal,ETV6,"1.1 fold enrichment (6-mer frequency, TF over GST control)"
